Assay results: the supplement of paper PMC10849652
Of roughly 7,900 targets only a part is listed; those with a hit were picked by preference. About 0.6% of all pairs of compound and target were hits.

How the values were obtained:
Assay in all cases: log2 fold change, soluble protein after heating vs DMSO (PISA); higher = thermal stabilisation; K562 cells, 10 uM, 30 min; active = over 0.2 and 3.5 SD of the protein, either way, in both replicates (recomputed)
[1] = compound: C#Cc1cccc(Nc2ncnc3cc(OCCOC)c(OCCOC)cc23)c1 [erlotinib]
Summary of the method: (§1)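 Quantification of soluble protein used TMTpro 16plex LC-MS/MS, with channel sums equalised. Samples were the supernatant after 21,000xg for 90 min of pooled aliquots from K562 cells (2×10^6 cells/mL) treated with 10 μM compound for 30 min, heated for 3 min over 48°C-58°C, and extracted in PBS with 0.5% NP-40 at 4°C. Values, from duplicates, describe thermal stability against control samples on a log2 fold-change scale.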

[2] = compound: C/C(=N\NC(=O)C1=CC(=CC=C1)S(=O)(=O)N2CCOCC2)/C3=C(C=CC(=C3)Cl)O
Summary of the method: as §1

[3] = compound: C1=CC(=C(C=C1Cl)C2=NC3=NC=CN=C3C(=N2)NC4=CC=NC=C4)F
Summary of the method: as §1

[4] = compound: C1=CC(=CC=C1C2=NC3=C(N2)C=C(C=C3)C(=O)N)OC4=CC=C(C=C4)Cl
Summary of the method: as §1

[5] = compound: C1=CC2=C(C=CC(=C2)/C=C\3/C(=O)NC(=NCC4=CC=CS4)S3)N=C1
Summary of the method: as §1

[6] = compound: C1=CC2=NC=CN=C2C=C1/C=C/3\C(=O)NC(=O)S3
Summary of the method: as §1

[7] = compound: C1=CC=C(C=C1)C2=NC(=C(N2)C3=CC=NC=C3)C4=CC(=C(C=C4)Cl)O
Summary of the method: as §1

[8] = compound: C1=CC=C2C(=C1)C3=NNC4=CC=CC(=C43)C2=O
Summary of the method: as §1

[9] = compound: C1CCN(C1)C(=O)NC2=CC=CC(=C2)NC3=NC=C(C(=N3)NCCC4=CN=CN4)Br
Summary of the method: as §1

[10] = compound: C1CN(CCC1(CC2=CC=C(C=C2)Cl)N)C3=NC=NC4=C3C=CN4
Summary of the method: as §1

[11] = compound: C1COCCN1CCN2C3=CC=CC=C3N=C2NC(=O)C4=CC(=CC=C4)[N+](=O)[O-] [IRAK-1-4 Inhibitor I]
Summary of the method: as §1

[12] = compound: C=CC(=O)N1CCC[C@@H](n2nc(-c3ccc(Oc4ccccc4)cc3)c3c(N)ncnc32)C1 [ibrutinib]
Summary of the method: as §1

[13] = compound: CC(=O)c1cnc2ccc(-c3cc(Cl)c(O)c(Cl)c3)nc2c1N[C@H]1CC[C@H](CN(C)C)CC1
Summary of the method: as §1

[14] = compound: CC(C)(C)Cn1c(N)nc2ccc(-c3[nH]c(C(C)(C)C)nc3-c3ccc(F)cc3)nc21 [ralimetinib]
Summary of the method: as §1

[15] = compound: CC(C)(O)CC(=O)NCCn1ccc2ncnc(Nc3ccc(Oc4cccc(C(F)(F)F)c4)c(Cl)c3)c21
Summary of the method: as §1

[16] = compound: CC(C)C1=C2N=C(C=C(N2N=C1)NCC3=CC=CC=C3)NCCCCCCN
Summary of the method: as §1

[17] = compound: CC(C)C[C@@H](C=O)NC(=O)[C@H](CC(C)C)NC(=O)[C@H](CC(C)C)NC(=O)OCc1ccccc1
Summary of the method: as §1

[18] = compound: CC(C)N(C[C@H]1O[C@@H](n2cnc3c(N)ncnc32)[C@H](O)[C@@H]1O)[C@H]1C[C@@H](CCc2nc3cc(C(C)(C)C)ccc3[nH]2)C1 [pinometostat]
Summary of the method: as §1

[19] = compound: CC1=C(C(CC(=O)N1)C2=CC=C(C=C2)C(F)(F)F)C(=O)NC3=C(C=C4C(=C3)C=NN4)F
Summary of the method: as §1

[20] = compound: CC1=C(C2=C(C=C1)C(=O)C3=CC=CC=C3N2CCCN)C
Summary of the method: as §1

Measured: log2 fold change

TMEM189-UBE2V1 (UniProt I3L0A0)
inactive: [1] -0.014 | [2] 0.025 | [3] 0.015 | [4] 0.019 | [5] 0.055 | [6] -0.047 | [7] 0.028 | [8] -0.009 | [9] 0.02 | [10] 0.058 | [11] 0.048 | [12] 0.022 | [13] -0.022 | [14] 0.006 | [15] -0.024 | [16] 0.031 | [17] -0.028 | [18] -0.046 | [19] 0.03 | [20] 0.037

TOMM5 isoform 2 (UniProt Q8N4H5)
Sequence of UniProt Q8N4H5 (Q8N4H5 whole entry, looked up): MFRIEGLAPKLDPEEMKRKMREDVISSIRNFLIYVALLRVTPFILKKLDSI
active: [3] 0.378
inactive: [1] -0.115 | [2] 0.063 | [4] 0.134 | [5] 0 | [6] 0.052 | [7] -0.123 | [8] -0.003 | [9] -0.038 | [10] -0.047 | [11] 0.037 | [12] 0.01 | [13] -0.033 | [14] -0.099 | [15] -0.048 | [16] 0.221 | [17] 0.036 | [18] 0.148 | [19] -0.004 | [20] 0.003

TRAPPC13 isoform 5 (UniProt A5PLN9)
inactive: [1] 0.133 | [2] 0.047 | [3] -0.028 | [4] -0.047 | [5] 0.084 | [6] 0.021 | [7] 0 | [8] -0.038 | [9] -0.005 | [10] 0.009 | [11] -0.06 | [12] -0.047 | [13] -0.121 | [14] -0.048 | [15] -0.093 | [16] -0.014 | [17] 0.026 | [18] 0.033 | [19] -0.06 | [20] -0.047

UPF3B (UniProt Q9BZI7)
inactive: [1] -0.108 | [2] -0.149 | [4] 0.088 | [5] -0.053 | [6] -0.072 | [7] -0.019 | [8] -0.016 | [9] 0.117 | [10] -0.097 | [11] -0.099 | [12] 0.158 | [13] 0.265 | [14] 0.27 | [15] 0.057 | [16] -0.02 | [17] 0.19 | [18] 0.394 | [19] -0.002 | [20] -0.183
active: [3] -0.703

WDCP (UniProt Q9H6R7)
inactive: [1] 0.083 | [2] -0.003 | [3] 0.058 | [4] 0.065 | [5] -0.015 | [6] 0.134 | [7] -0.022 | [8] -0.068 | [9] -0.012 | [10] -0.011 | [11] -0.01 | [12] -0.038 | [13] 0.078 | [14] -0.006 | [15] -0.053 | [16] 0.032 | [17] 0.014 | [18] 0.076 | [19] 0.055 | [20] 0.023

UTP14A (UniProt Q9BVJ6)
Sequence of UniProt Q9BVJ6 (Q9BVJ6 whole entry, looked up): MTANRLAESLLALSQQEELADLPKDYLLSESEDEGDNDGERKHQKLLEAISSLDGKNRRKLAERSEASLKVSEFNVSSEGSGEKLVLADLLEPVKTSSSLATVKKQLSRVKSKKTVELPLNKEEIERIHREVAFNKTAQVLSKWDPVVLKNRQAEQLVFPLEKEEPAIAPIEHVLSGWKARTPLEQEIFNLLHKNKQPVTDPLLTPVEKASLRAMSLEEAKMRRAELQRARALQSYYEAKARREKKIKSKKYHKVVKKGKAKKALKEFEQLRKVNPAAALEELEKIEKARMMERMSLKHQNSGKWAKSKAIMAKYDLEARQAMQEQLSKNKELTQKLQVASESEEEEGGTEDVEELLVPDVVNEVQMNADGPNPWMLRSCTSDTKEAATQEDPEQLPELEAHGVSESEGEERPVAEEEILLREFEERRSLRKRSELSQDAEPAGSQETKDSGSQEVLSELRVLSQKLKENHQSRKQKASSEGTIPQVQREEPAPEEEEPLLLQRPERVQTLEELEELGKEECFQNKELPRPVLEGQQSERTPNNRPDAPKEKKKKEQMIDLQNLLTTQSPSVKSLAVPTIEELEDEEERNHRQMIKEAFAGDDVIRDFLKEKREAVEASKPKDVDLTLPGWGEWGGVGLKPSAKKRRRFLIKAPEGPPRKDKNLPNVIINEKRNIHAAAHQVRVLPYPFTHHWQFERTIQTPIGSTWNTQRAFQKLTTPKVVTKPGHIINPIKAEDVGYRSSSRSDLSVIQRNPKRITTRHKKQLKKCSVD
active: [20] -0.708
inactive: [1] -0.142 | [2] -0.15 | [3] -0.301 | [4] 0.06 | [5] -0.075 | [6] -0.005 | [7] -0.06 | [8] -0.045 | [9] 0.006 | [10] -0.155 | [11] -0.13 | [12] -0.026 | [13] 0.088 | [14] 0.11 | [15] 0.007 | [16] -0.113 | [17] 0.154 | [18] 0.262 | [19] 0.065

WDR62 isoform 4 (UniProt O43379)
inactive: [1] 0.046 | [2] 0.015 | [3] -0.118 | [4] 0.055 | [5] -0.016 | [6] 0.046 | [7] -0.05 | [8] -0.041 | [9] 0 | [10] 0.014 | [11] 0.085 | [12] -0.069 | [14] 0.003 | [15] -0.003 | [16] -0.085 | [17] 0.042 | [18] 0.062 | [19] 0.063 | [20] -0.176
active: [13] -0.579

UBE2S (UniProt Q16763)
Sequence of UniProt Q16763 (Q16763 whole entry, looked up): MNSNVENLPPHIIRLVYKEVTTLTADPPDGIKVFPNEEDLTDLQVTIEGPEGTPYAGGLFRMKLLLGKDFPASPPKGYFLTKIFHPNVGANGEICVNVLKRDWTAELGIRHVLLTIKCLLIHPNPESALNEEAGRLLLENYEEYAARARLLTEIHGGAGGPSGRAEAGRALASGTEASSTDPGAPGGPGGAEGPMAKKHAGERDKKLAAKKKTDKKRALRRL
inactive: [1] 0.01 | [2] 0.064 | [3] -0.025 | [4] -0.021 | [5] 0.052 | [6] 0.014 | [7] -0.008 | [8] 0.014 | [9] -0.02 | [10] 0.029 | [11] -0.065 | [12] -0.035 | [13] -0.037 | [14] 0.03 | [15] -0.034 | [16] 0.018 | [17] 0.125 | [18] -0.05 | [19] -0.004 | [20] -0.055

TRMT10C (UniProt Q7L0Y3)
Sequence of UniProt Q7L0Y3 (Q7L0Y3 whole entry, looked up): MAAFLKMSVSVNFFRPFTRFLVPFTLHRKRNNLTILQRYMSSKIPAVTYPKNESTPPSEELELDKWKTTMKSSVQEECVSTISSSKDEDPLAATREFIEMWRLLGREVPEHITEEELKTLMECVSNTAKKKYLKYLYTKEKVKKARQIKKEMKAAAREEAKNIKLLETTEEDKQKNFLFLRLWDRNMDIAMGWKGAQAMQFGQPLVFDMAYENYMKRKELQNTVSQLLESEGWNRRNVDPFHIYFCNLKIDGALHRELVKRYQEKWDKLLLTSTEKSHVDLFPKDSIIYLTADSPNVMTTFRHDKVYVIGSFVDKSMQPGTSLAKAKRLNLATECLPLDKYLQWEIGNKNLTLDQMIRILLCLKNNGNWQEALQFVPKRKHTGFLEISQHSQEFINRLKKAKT
inactive: [1] -0.015 | [2] 0.066 | [3] 0.09 | [4] 0.062 | [5] 0.009 | [6] -0.007 | [7] 0.036 | [8] 0.036 | [9] -0.008 | [10] 0.009 | [11] 0.029 | [12] 0.011 | [13] -0.07 | [14] -0.06 | [15] -0.055 | [16] 0.012 | [17] 0.005 | [18] -0.021 | [19] 0.016 | [20] 0.014

TSEN2 (UniProt Q8NCE0)
Sequence of UniProt Q8NCE0 (Q8NCE0 whole entry, looked up): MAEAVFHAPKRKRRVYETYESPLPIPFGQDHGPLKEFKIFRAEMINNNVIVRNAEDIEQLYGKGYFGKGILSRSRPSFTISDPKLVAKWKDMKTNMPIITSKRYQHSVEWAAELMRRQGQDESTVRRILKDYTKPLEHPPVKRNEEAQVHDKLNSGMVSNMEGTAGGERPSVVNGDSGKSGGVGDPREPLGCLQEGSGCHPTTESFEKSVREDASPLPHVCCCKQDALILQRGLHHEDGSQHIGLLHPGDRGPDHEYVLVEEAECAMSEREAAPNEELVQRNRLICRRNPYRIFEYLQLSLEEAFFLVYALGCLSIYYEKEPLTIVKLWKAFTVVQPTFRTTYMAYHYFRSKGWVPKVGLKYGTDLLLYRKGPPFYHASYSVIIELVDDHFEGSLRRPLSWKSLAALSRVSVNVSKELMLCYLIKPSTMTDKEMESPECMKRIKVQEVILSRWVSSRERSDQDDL
inactive: [1] 0.08 | [2] -0.001 | [3] -0.016 | [4] 0.029 | [5] 0.041 | [6] 0.098 | [7] 0.023 | [8] 0.023 | [9] -0.04 | [10] 0.061 | [11] 0.073 | [12] -0.022 | [13] -0.116 | [14] -0.034 | [15] -0.127 | [16] 0.033 | [17] -0.001 | [18] 0.004 | [19] 0.055 | [20] 0.027

TXNRD1 (UniProt Q16881)
Sequence of UniProt Q16881 (Q16881 whole entry, looked up): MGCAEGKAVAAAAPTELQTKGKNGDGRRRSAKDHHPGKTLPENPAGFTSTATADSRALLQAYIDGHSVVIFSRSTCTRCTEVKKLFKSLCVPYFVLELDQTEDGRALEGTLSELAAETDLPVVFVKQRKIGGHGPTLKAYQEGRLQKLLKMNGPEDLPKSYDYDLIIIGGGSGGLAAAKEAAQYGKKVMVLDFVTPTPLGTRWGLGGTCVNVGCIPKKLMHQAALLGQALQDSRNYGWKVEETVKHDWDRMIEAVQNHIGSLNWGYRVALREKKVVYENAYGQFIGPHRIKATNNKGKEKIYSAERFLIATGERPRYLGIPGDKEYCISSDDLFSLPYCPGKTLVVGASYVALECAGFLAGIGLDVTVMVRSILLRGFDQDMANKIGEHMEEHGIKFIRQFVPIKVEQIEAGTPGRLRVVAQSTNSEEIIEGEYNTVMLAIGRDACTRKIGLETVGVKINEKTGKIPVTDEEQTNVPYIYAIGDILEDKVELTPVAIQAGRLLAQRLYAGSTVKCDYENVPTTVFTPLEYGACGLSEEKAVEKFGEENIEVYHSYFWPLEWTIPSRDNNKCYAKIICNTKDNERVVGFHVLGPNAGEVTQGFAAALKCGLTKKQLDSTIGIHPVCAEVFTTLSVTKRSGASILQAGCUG
inactive: [1] 0.021 | [2] 0.049 | [3] 0.057 | [4] -0.006 | [5] 0.009 | [6] 0.074 | [7] 0.027 | [8] 0.019 | [9] 0.005 | [10] 0.046 | [11] 0.064 | [12] -0.035 | [13] -0.062 | [14] -0.088 | [15] -0.049 | [16] -0.013 | [17] -0.03 | [18] -0.042 | [19] -0.011 | [20] 0.077

UTP4 (UniProt Q969X6)
active: [16] 0.233 | [20] 0.343
inactive: [1] -0.05 | [2] -0.07 | [3] -0.009 | [4] 0.005 | [5] -0.082 | [6] 0.026 | [7] -0.022 | [8] 0.012 | [9] 0 | [10] 0.06 | [11] 0.003 | [12] 0.002 | [13] 0.02 | [14] -0.07 | [15] 0.045 | [17] -0.014 | [18] -0.017 | [19] -0.019

TMEM161B (UniProt Q8NDZ6)
Sequence of UniProt Q8NDZ6 (Q8NDZ6 whole entry, looked up): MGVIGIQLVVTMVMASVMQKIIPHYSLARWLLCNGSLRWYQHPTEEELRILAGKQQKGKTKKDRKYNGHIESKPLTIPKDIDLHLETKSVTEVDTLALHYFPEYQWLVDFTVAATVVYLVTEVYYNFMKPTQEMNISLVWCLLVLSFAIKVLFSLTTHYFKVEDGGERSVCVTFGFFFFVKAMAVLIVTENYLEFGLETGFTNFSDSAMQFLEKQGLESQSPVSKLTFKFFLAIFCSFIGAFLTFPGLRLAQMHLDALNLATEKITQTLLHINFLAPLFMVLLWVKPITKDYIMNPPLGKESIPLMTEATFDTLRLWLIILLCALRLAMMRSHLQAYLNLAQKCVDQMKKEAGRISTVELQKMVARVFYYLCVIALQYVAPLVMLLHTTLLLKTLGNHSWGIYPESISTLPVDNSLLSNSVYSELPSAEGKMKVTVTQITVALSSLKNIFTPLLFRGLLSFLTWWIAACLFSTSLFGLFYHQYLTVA
active: [15] -0.227
inactive: [1] 0.037 | [2] -0.074 | [3] 0.013 | [4] -0.021 | [5] -0.054 | [6] 0.018 | [7] 0.159 | [8] -0.026 | [9] -0.053 | [10] -0.03 | [11] 0.06 | [12] -0.039 | [13] 0.008 | [14] -0.097 | [16] -0.052 | [17] 0.015 | [18] -0.002 | [19] -0.031 | [20] 0.022

VWA8 (UniProt A3KMH1)
Sequence of UniProt A3KMH1 (A3KMH1 whole entry, looked up): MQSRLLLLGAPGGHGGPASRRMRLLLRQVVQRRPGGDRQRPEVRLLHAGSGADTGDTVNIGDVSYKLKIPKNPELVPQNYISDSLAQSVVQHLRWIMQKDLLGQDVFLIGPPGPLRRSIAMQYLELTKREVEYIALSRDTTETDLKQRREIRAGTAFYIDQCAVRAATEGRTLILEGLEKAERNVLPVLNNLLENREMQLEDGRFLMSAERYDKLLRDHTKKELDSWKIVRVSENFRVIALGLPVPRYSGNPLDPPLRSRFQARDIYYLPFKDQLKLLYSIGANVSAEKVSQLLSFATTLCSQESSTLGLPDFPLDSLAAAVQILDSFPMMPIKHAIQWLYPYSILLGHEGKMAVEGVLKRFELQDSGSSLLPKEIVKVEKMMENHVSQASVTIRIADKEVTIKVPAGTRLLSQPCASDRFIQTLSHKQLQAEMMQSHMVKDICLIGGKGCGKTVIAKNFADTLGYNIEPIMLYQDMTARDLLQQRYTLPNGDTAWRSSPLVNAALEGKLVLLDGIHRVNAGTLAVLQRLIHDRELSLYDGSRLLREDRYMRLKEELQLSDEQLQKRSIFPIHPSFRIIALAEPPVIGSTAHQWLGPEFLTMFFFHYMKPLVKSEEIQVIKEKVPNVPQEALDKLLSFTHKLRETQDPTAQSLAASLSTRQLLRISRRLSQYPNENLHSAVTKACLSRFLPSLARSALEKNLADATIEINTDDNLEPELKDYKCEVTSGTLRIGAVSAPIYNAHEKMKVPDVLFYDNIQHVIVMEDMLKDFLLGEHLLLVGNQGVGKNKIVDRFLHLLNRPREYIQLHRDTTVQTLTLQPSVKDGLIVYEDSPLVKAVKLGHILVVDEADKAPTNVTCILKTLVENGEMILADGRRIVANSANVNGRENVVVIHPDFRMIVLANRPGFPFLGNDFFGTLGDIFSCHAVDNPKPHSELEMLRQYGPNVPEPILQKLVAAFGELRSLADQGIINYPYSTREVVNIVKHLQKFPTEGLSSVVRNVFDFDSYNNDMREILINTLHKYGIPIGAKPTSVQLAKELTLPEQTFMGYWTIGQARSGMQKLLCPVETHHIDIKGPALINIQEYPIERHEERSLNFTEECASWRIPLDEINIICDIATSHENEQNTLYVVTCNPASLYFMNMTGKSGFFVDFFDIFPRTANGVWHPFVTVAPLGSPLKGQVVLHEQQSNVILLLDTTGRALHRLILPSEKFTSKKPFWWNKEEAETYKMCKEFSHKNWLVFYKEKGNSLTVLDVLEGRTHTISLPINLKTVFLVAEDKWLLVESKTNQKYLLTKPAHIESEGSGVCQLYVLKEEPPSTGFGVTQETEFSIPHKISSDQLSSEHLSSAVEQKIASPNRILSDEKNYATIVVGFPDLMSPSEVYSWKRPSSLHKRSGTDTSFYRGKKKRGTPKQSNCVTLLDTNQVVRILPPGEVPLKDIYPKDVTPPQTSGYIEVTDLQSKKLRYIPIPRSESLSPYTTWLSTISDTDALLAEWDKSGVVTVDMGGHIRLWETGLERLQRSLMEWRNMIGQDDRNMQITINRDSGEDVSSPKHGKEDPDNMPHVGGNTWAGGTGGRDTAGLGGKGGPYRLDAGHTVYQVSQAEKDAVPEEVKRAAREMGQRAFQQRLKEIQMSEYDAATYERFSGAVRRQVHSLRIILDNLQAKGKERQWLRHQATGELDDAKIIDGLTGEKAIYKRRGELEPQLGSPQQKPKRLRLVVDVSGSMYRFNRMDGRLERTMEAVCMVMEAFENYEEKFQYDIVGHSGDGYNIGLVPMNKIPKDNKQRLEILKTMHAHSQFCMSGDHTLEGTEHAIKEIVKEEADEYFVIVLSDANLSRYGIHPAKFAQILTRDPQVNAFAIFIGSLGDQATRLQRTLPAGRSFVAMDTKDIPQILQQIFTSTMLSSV
inactive: [1] 0.077 | [2] 0.037 | [3] 0.017 | [4] -0.036 | [5] 0.108 | [6] 0.008 | [7] 0.017 | [8] 0.069 | [9] -0.009 | [10] 0.042 | [11] 0.022 | [12] -0.015 | [13] -0.041 | [14] 0.016 | [15] -0.115 | [16] -0.149 | [17] -0.032 | [18] -0.004 | [19] 0.009 | [20] 0.021

UCHL5 (UniProt Q9Y5K5)
inactive: [1] -0.018 | [2] 0.094 | [3] 0.005 | [4] -0.024 | [5] 0.036 | [6] 0.008 | [7] 0.02 | [8] 0.03 | [9] -0.001 | [10] -0.01 | [11] -0.041 | [12] -0.051 | [13] -0.012 | [14] 0.03 | [15] -0.028 | [16] -0.161 | [17] 0.054 | [18] -0.004 | [19] -0.004 | [20] -0.018

VPS16 (UniProt Q9H269)
inactive: [1] 0.104 | [2] 0.128 | [3] -0.004 | [4] -0.034 | [5] 0.093 | [6] 0.087 | [7] -0.031 | [8] -0.018 | [9] -0.007 | [10] -0.128 | [11] 0.028 | [12] -0.073 | [13] -0.02 | [14] 0.043 | [15] -0.154 | [16] -0.29 | [17] -0.035 | [18] 0.1 | [19] 0.006 | [20] 0.061
